# Results from PubChem BioAssay.
# The source made the active and inactive calls. Unless noted, no rule for the calls is given here.
# Experiments:
# [1] = Plasmodium falciparum growth inhibition, primary screen, strain 3D7, DAPI fluorescence, 100 nL (AID 1184);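 also: parasites grown inside human red blood cells in medium with human serum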; settings: P. falciparum 3D7 growth, 3 d, higher = more signal
# [2] = target: Homeobox protein Hox-A13 (Mus musculus) (UniProt Q62424); experiment: inhibitors of HoxA13-DNA binding, primary screen, biochemical, fluorescence polarization, labeled oligonucleotide (AID 1185); settings: 15 min, higher = more signal, called active from +8 up or from −8 down
# [3] = inhibitors of hydroxyurea-induced Chk1 phosphorylation, primary screen, imaging, HeLa, phospho-Chk1 antibody, percent positive cells (AID 1186); settings: hydroxyurea-induced phospho-Chk1 immunofluorescence imaging, higher = more signal
# [4] = inhibitors of hydroxyurea-induced Chk1 phosphorylation, primary screen, imaging, HeLa, phospho-Chk1 nuclear intensity (AID 1187); settings: hydroxyurea-induced phospho-Chk1 immunofluorescence imaging, higher = more signal; also: test concentration not given here
# Sequence of Homeobox protein Hox-A13 (Mus musculus) (Q62424 whole entry, looked up): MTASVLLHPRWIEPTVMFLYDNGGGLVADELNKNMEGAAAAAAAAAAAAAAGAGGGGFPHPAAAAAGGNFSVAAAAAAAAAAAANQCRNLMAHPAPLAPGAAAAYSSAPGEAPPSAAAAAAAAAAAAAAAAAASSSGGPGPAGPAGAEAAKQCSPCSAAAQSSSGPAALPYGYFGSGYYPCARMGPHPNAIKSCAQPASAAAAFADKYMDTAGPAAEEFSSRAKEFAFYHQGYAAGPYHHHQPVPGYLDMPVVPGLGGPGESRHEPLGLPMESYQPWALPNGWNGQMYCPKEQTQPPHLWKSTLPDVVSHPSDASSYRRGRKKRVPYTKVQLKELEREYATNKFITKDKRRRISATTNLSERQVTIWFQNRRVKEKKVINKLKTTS
SMILES,z-score [1],z-score [2],z-score [3],z-score [4]
C=CCC(OC(C)=O)[C@@H]1[C@@H](N(Cc2cccc3ccccc23)C(=O)c2cccc3ccccc23)c2cc(OCCCO)ccc2N1C(=O)Cc1ccc(OC)cc1 (stereo not given in full),-2.48,-1.57 (inactive),-0.0578 (inactive),0.507 (inactive)
C=CCN1C(=O)[C@@]2(O[C@@H](CCn3cc(CCO)nn3)[C@H]([Si](C)(C)c3ccc(OC)cc3)[C@H]2C)c2cc(NC(=O)c3ccc(OC)cc3)ccc21,-2.65,-4.19 (inactive),1.09 (inactive),1.28 (inactive)
C=CCOC(=O)[C@H]1[C@@H]2C(=O)O[C@@H](c3ccccc3)[C@@H](c3ccccc3)N2[C@@H](c2ccc(OCCOC(=O)[C@H]3C[C@H]4C(=O)N5CCC[C@H]5C(=O)N4[C@H]3c3cccc(OCCO)c3)cc2)[C@]12C(=O)Nc1ccccc12,-1.9,1.42 (inactive),0.217 (inactive),0.5 (inactive)
O=C1O[C@H](c2ccccc2)[C@H](c2ccccc2)N2[C@H]1[C@@H](C(=O)NC[C@H](O)c1ccccc1)[C@]1(C(=O)Nc3ccc(C#CC4(O)CCCCCC4)cc31)[C@H]2c1ccc(O)cc1,0.097,-1.84 (inactive),0.104 (inactive),0.572 (inactive)
O=C(O)[C@H]1C[C@H]2C(=O)NCC(=O)N2[C@H]1c1cccc(OCCO)c1,-0.52,-3.76 (inactive),0.328 (inactive),0.212 (inactive)
CCN(CC)c1ccc(N2CC=CC34O[C@@H]5C=CCOC(=O)[C@@H]5[C@H]3C(=O)N(C(C)CO)[C@@H]4C2=O)cc1 (stereo not given in full),0.339,-3.29 (inactive),0.36 (inactive),0.325 (inactive)
COc1ccc([Si](C)(C)[C@H]2[C@H](CCO)O[C@@]3(C(=O)N(Cc4ccc(N5C(=O)c6cccc7cccc5c67)cc4)c4ccccc43)[C@@H]2C)cc1,-1.23,-0.82 (inactive),-1.48 (inactive),-1.39 (inactive)
C=C(COC)C(=O)CC[C@H](OC(=O)c1cccnc1)c1cccc(OCCO)c1,-1.66,-3.09 (inactive),-0.458 (inactive),-0.203 (inactive)
C=C(CCCC)/C(=C/C[C@@H](OC(=O)c1ccncc1)c1ccc(OCCO)cc1)c1cnc2ccccc2c1,-2.84,-2.35 (inactive),-0.191 (inactive),-0.181 (inactive)
C=CCC1(CC=C)C[C@H]2CO[C@H](c3ccc(OC)cc3)N2C1=O,-0.682,-0.41 (inactive),-0.063 (inactive),0.989 (inactive)
COCCOC(=O)N1C(=O)[C@@]2(c3cc(C#CCCO)ccc31)[C@H](c1ccccc1OCCO)N1[C@H](c3ccccc3)[C@H](c3ccccc3)OC(=O)[C@H]1[C@@H]2C(=O)NC[C@H](O)c1ccccc1,-2.08,-0.117 (inactive),-0.29 (inactive),-0.429 (inactive)
CCCNC(=O)[C@@]1(Sc2ccc(C)cc2)CC(=O)N(Cc2cc(C(F)(F)F)cc(C(F)(F)F)c2)[C@@H]1c1ccc(CO)cc1I,-0.975,-2.86 (inactive),-0.661 (inactive),-0.6 (inactive)
C[N+](C)(C)CCCC[C@@H]1NC(=O)[C@@H]2C[C@H](C(=O)NCCCCCNC(=O)CS)[C@H](c3ccc(O)cc3)N2C1=O,-0.34,-1.22 (inactive),-0.536 (inactive),-0.272 (inactive)
CC(C)(C)OC(=O)CC[C@@]12N=C(c3ccc(OCCCO)cc3)O[C@@H]1c1ccccc1N(Cc1ccccc1)C2=O,-2.19,-1.44 (inactive),-0.501 (inactive),-0.284 (inactive)
COCCOC(=O)N1C(=O)[C@@]2(c3cc(C#CC4(O)CCCCCC4)ccc31)[C@H](c1ccccc1OCCO)N1[C@H](c3ccccc3)[C@H](c3ccccc3)OC(=O)[C@H]1[C@@H]2C(=O)Nc1nc2ccccc2s1,-1.67,4.08 (inactive),-0.201 (inactive),-0.38 (inactive)
COc1ccc([Si](C)(C)[C@H]2[C@H](CC(=O)N3Cc4ccccc4C[C@H]3CO)O[C@@]3(C(=O)N(Cc4cccc(N5C(=O)COc6ccccc65)c4)c4ccccc43)[C@@H]2C)cc1,-2.22,-1.82 (inactive),-0.558 (inactive),-0.221 (inactive)
O=C1c2ccccc2[C@](Cc2ccccc2I)(C(=O)O)[C@H](c2ccc(CO)cc2)N1Cc1ccccc1Cl,0.303,-4.18 (inactive),-0.679 (inactive),-0.559 (inactive)
Cc1ccc(N2C(=O)c3ccccc3[C@](C)(C(=O)NC3CC3)[C@@H]2c2ccc(CO)cc2)nc1,0.202,-1.18 (inactive),-0.0797 (inactive),0.24 (inactive)

SMILES,z-score [1],z-score [2],z-score [3],z-score [4]
NC(=O)NCC#Cc1ccc2c(c1)[C@]1(C(=O)N2)[C@H](c2ccc(OCCO)cc2)N2[C@H](c3ccccc3)[C@H](c3ccccc3)OC(=O)[C@H]2[C@@H]1C(=O)Nc1nc2ccccc2s1,-0.745,0.706 (inactive),0.0953 (inactive),0.219 (inactive)
C=CCC(OC(C)=O)[C@@H]1[C@@H](N(Cc2cc3ccccc3o2)C(=O)c2ccc(-c3ccccc3)cc2)c2cc(OCCCO)ccc2N1C(=O)c1ccc(-c2ccccc2)cc1 (stereo not given in full),-1.63,-0.639 (inactive),-0.604 (inactive),-0.195 (inactive)
CC(C)C[C@@H]1NC(=O)[C@@]23C(=O)N[C@@H](Cc4ccccc4)C2[C@H](C)[C@@]2(C)O[C@H]2C3/C=C/CC/C=C/CNC(=O)[C@@H](C)NC1=O (stereo not given in full),-2.13,-4.78 (inactive),-0.0396 (inactive),0.292 (inactive)
O=C(NCc1ccccc1)[C@@H]1c2ccccc2C(=O)N(Cc2ccccc2Cl)[C@H]1c1ccc(CO)cc1,0.187,-0.497 (inactive),-0.0434 (inactive),0.206 (inactive)
O=c1n(-c2ccccc2)c(=O)n2n1CC(COc1ccccc1)=C1[C@@H](CCc3ccccc3)OB(O)C[C@@H]12,-1.02,-6.66 (inactive),-0.337 (inactive),-0.175 (inactive)
CC(C)(C)OC(=O)CC[C@@]1(C(=O)N2CCOCC2)N=C(c2ccc(OCCCO)cc2)O[C@@H]1c1ccccc1,-1.19,-4.03 (inactive),-0.31 (inactive),-0.323 (inactive)
CC(C)C(=C=CC[C@H](O)c1ccc(OCCO)cc1)C[C@H](O)COCc1ccccc1,-2.65,-4.06 (inactive),-0.0011 (inactive),0.313 (inactive)
CC(C)[Si](C#C[Si](C(C)C)(C(C)C)C(C)C)(O[C@H](C)c1cn([C@H](C)c2ccccc2)nn1)C(C)C,-0.628,-0.0303 (inactive),-0.0899 (inactive),0.346 (inactive)
C=CCNC(=O)[C@@H]1[C@H]2C(=O)O[C@H](c3ccccc3)[C@H](c3ccccc3)N2[C@H](c2ccc(O)cc2)[C@@]12C(=O)Nc1ccccc12,-1.73,-3.58 (inactive),0.21 (inactive),0.399 (inactive)
[N-]=[N+]=NCc1ccccc1C[C@@]1(C(=O)NCc2ccccc2)N=C(c2ccc(OCCCO)cc2)O[C@@H]1c1ccccc1,-2.15,0.77 (inactive),-1.01 (inactive),-1.39 (inactive)
COc1ccc(/C=C/C(=O)c2cccc(OCC(=O)OC(C)(C)C)c2)cc1,-0.732,-3.31 (inactive),-0.0499 (inactive),0.373 (inactive)
C=C(C(=O)CC[C@H](OC(C)=O)c1ccc(CO)o1)C(C)C,-2.1,-2.79 (inactive),-0.17 (inactive),-0.428 (inactive)
CC(C)C(CO)N1C(=O)[C@@H]2[C@H]3C(=O)OCC=C[C@H]3OC23C=CCN(Cc2ccccc2)C(=O)[C@@H]13 (stereo not given in full),-0.383,-2.93 (inactive),-0.228 (inactive),-0.647 (inactive)
COCCOC(=O)N1C(=O)[C@@]2(c3cc(C#CCNC(N)=O)ccc31)[C@H](C(=O)NC[C@H](O)c1ccccc1)[C@H]1C(=O)O[C@H](c3ccccc3)[C@H](c3ccccc3)N1[C@@H]2c1ccc(O)cc1,0.418,-2.4 (inactive),-0.134 (inactive),-0.595 (inactive)
C=CCN1C(=O)[C@]2(O[C@H](CCn3cc([C@H](O)c4ccccc4)nn3)[C@@H]([Si](C)(C)c3ccc(OC)cc3)[C@@H]2C)c2cc(N3CCOC3=O)ccc21,-2.91,-4.64 (inactive),-1.73 (inactive),-1.22 (inactive)
COc1c(C)cc(-c2cc3c(c(CCc4ccccc4)n2)[Si](C(C)C)(C(C)C)OC3)cc1C,-0.633,-0.207 (inactive),-0.666 (inactive),-0.461 (inactive)
CC(C)(C)OC(=O)CC[C@]1(C(=O)NCc2ccccc2)COC(c2ccc(OCCCO)cc2)=N1,-0.561,-5.02 (inactive),0.0879 (inactive),0.166 (inactive)
